Experimental data as given in PubChem BioAssay AID720613 (Broad Institute, 2013).
Records with an inconclusive call do not appear. Calls of active or inactive are those of the source.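 The calls were made as follows: active = falling viability signal at all three exposure times, each curve midpoint within twice the top tested dose; inconclusive = exposure times disagree or curves are weak or poorly fitted; inactive = all exposure times inactive, including rising signal.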

Test: SNB-75 astrocytoma cell viability, late-stage follow-up, mechanism study for HRAS target identification, Alamar Blue fluorescence, 8-48 h, dry powder (AID 720613)

SMILES: Cc1onc(C(=O)N2CCN(C(c3ccncc3)c3ccncc3)CC2)c1[N+](=O)[O-]
- outcome: inactive

SMILES: CCC(=O)N(c1ccc(OC)c(Cl)c1)C(C(=O)NCCc1ccccc1)c1cccs1 (configuration not stated)
- outcome: inactive
